Measured values published in PubChem BioAssay (NCI).
This is part of a sample that, as a whole, favours compounds with a hit. Of some 83,000 tested, about 20% had one in any assay.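 Activity criterion: percent growth below 10, measured after cells in 96-well plates were exposed to a single compound concentration for 48 hours.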 Calls of active or inactive are those of the source.

What was measured:
Experiment in all cases: NCI-60 one-dose screen, 48 h (100 = growth as untreated, 0 = no growth, -100 = all killed)
Conditions in all cases: 10 µM unless noted
[1] = tested on: T-47D breast
[2] = tested on: BT-549 breast
[3] = tested on: MDA-MB-435 melanoma
[4] = tested on: SW-620 colon
[5] = tested on: MCF7 breast
[6] = tested on: HCT-116 colon
[7] = tested on: HCC-2998 colon
[8] = tested on: KM12 colon

Measured: growth

COc1cc(C2CC(c3ccc(C)cc3)=NN2C=O)ccc1OCCN(C)C (stereo not drawn)
inactive: [1] 90.6% | [2] 80.7% | [3] 102% | [4] 96.5% | [5] 92.5% | [6] 88.9% | [7] 98.4% | [8] 101%

NC(=NCCCCCCN=C(N)/N=C(\N)Nc1ccc(Cl)cc1)/N=C(\N)Nc1ccc(Cl)cc1
active: [5] 7.79% | [8] -12%
inactive: [1] 19.3% | [2] 10.6% | [3] 18.3% | [4] 23.4% | [6] 13.5% | [7] 15.3%

O=C1/C(=C\c2coc3ccccc3c2=O)c2ccccc2N1c1c(Cl)cccc1Cl
inactive: [1] 30% | [2] 41.1% | [3] 14.5% | [4] 35% | [5] 31.6% | [6] 35.6% | [7] 53% | [8] 27.1%

O=C(Nc1cccc(-n2cc(-c3ccncc3)c(-c3cc(O)cc(Cl)c3)n2)c1)Nc1ccc(Cl)c(Cl)c1
active: [1] -5.53% | [2] 0.544% | [3] -33.3% | [4] -33.8% | [5] 2.74% | [6] -57.3% | [7] 0.568% | [8] 2.26%

COc1cc(/C(Cl)=C/C=C/C(=O)c2c(C)[n+]([O-])c3ccc(Cl)cc3[n+]2[O-])cc(OC)c1OC
active: [3] 6.9% | [4] 1.65% | [5] 0.61% | [6] 2.9%
inactive: [1] 22.3% | [2] 36.5% | [7] 83.2% | [8] 33%

CCCCCN(CCCCC)CCCNc1c2c(nc3ccc(Cl)cc13)CCCC2
active: [6] 5.37%
inactive: [1] 38.1% | [2] 36.2% | [3] 66.4% | [4] 33.5% | [5] 35.5% | [7] 16.3% | [8] 55.5%

N/C(=N\c1nc2ccccc2s1)NC(=O)Nc1ccccc1Cl
active: [3] -31.8%
inactive: [1] 37% | [2] 18.6% | [4] 27.7% | [5] 21.1% | [6] 13% | [7] 14.2% | [8] 12.7%

Cc1onc(-c2ccccc2Cl)c1C(=O)N[C@@H]1C(=O)N2[C@@H]1SC(C)(C)[C@@H]2C(=O)O
inactive: [1] 98.1% | [2] 100% | [3] 107% | [4] 110% | [5] 101% | [6] 101% | [7] 99.6% | [8] 108%

CCOc1cc(/C=C/C(=O)CC(=O)/C=C/c2ccc(OC(=O)CNc3nc4ccc(OC)cc4s3)c(OCC)c2)ccc1OC(=O)CNc1nc2ccc(OC)cc2s1
inactive: [1] 79.7% | [4] 17.9% | [7] 39.6%
active: [2] -1.58% | [3] -22.2% | [5] 9.28% | [6] 4.31% | [8] 9.4%

COc1ccc2nc(-c3ccc(Cl)cc3)cc(-c3nnc(SCC(=O)Nc4ccc(C(C)=O)cc4)n3-c3ccccc3)c2c1
inactive: [1] 87.2% | [2] 87.5% | [3] 100% | [4] 108% | [5] 100% | [6] 100% | [7] 97.7% | [8] 95.3%

C1CCC(C(CC2CCCCN2)C2CCCCC2)CC1 (stereo not drawn)
active: [1] -48.9% | [3] -73.8% | [4] -84.6% | [5] -62.6% | [6] -94.1% | [7] -90.6% | [8] -54.1%
inactive: [2] 41.1%

O=C(N/N=C/c1cccc(O)c1O)c1ccccc1
inactive: [1] 15.5% | [2] 31.3% | [3] 28.8% | [4] 33.5% | [8] 25.9%
active: [5] 3.07% | [6] 9.39% | [7] 8.51%

CCOC(=O)C(Br)=P(c1ccccc1)(c1ccccc1)c1ccccc1
inactive: [1] 97.7% | [2] 117% | [3] 98.6% | [4] 105% | [5] 111% | [6] 110% | [7] 109% | [8] 112%

CN(C)c1ccc(-c2nc3ncc(Br)cc3o2)cc1
inactive: [1] 75.7% | [2] 78.3% | [3] 115% | [4] 99.3% | [5] 97.6% | [6] 86.8% | [7] 85% | [8] 113%

C/C(=C\CCc1ccoc1)CC/C=C(\C)CCCN1CCSCC1
inactive: [1] 60.9% | [2] 77.7% | [3] 91.1% | [4] 86.1% | [5] 43.2% | [6] 53.8% | [7] 74.6% | [8] 81%

N/C(=N\C(N)=N\c1nc2ccccc2s1)c1ccnc(Cl)c1
inactive: [1] 60.8% | [2] 38% | [4] 16.8% | [5] 31.5% | [6] 31.7% | [7] 62.7% | [8] 32%
active: [3] -34.9%

Clc1ccc2nc(CI)c(CI)nc2c1
inactive: [1] 85.3% | [2] 73.1% | [3] 23.8% | [4] 25.1% | [5] 22.4% | [6] 11% | [7] 100% | [8] 101%

COc1ccc(C(=O)COc2ccc(/C=C3\Oc4ccc5ccccc5c4C3=O)cc2)cc1
inactive: [1] 55.8% | [2] 45.1% | [3] 101% | [4] 94.6% | [5] 36.3% | [6] 85.9% | [7] 97.9% | [8] 90.9%

Oc1c(Cl)cc(Cl)c(Cl)c1Cc1c(O)c(Cl)cc(Cl)c1Cl
inactive: [1] 33.8% | [2] 17.2% | [3] 10.4% | [4] 16.7% | [5] 10.3%
active: [6] 3.93% | [7] 7.48% | [8] 8.09%

COC(=O)[C@H](Cc1cn(C)cn1)NC(=O)[C@H](Cc1ccccc1)NC(=O)Nc1cc(C(F)(F)F)cc(C(F)(F)F)c1
active: [1] -55.3% [100 µM] | [2] -95.5% [100 µM] | [3] -85.4% [100 µM] | [4] -46.2% [100 µM] | [5] -60.8% [100 µM] | [6] -91.5% [100 µM] | [7] -86.9% [100 µM] | [8] -92.2% [100 µM]

CCOC(=O)c1cc2oc(/C=C/c3cc(=O)c4cc(Cl)ccc4o3)cc2[nH]1
inactive: [1] 68.4% | [2] 53.5% | [3] 88.2% | [4] 82.5% | [5] 40.2% | [6] 81.2% | [7] 98.1% | [8] 62.8%

O=C1N=C(N2CCOCC2)S/C1=C\c1cn(-c2ccccc2)nc1-c1ccccc1
inactive: [1] 62.4% | [2] 53.8% | [3] 65.3% | [4] 98.8% | [5] 81.5% | [6] 64.4% | [7] 100% | [8] 96.4%

C[C@H](C(=O)N[C@@H](Cc1ccc(-c2ccccc2)cc1)C(=O)NC1CC(C)(C)N(C)C(C)(C)C1)c1ccc(-c2ccccc2)c(F)c1
active: [1] -52.7% | [2] -82.5% | [3] -84.9% | [4] -76.8% | [5] -79.6% | [6] -87.6% | [7] -86.8% | [8] -78.6%

Nc1ccc2c(c1)Cc1cc(Cl)c(Cl)cc1-2
inactive: [1] 85.3% | [2] 60.4% | [3] 28.1% | [4] 38.1% | [5] 30% | [6] 49.5% | [7] 66.4% | [8] 52.2%

C[C@H](C(=O)N[C@@H](Cc1ccc(-c2ccccc2)cc1)C(=O)NC1CC(C)(C)NC(C)(C)C1)c1ccc(-c2ccccc2)c(F)c1
active: [1] -37.2% | [2] -19.8% | [3] -90.1% | [4] -78.2% | [5] -50.9% | [6] -85.8% | [7] -83% | [8] -80%

Cc1csc(C#Cc2cncc(O)c2)n1
inactive: [1] 98.3% | [2] 113% | [3] 96.8% | [4] 113% | [5] 97.8% | [6] 103% | [7] 107% | [8] 125%

Nc1nc(Nc2ccccc2SSc2ccccc2Nc2nc(N)nc(-c3cccc(Cl)c3)n2)nc(-c2cccc(Cl)c2)n1
inactive: [1] 68.9% | [2] 94.3% | [3] 101% | [4] 104% | [5] 82.8% | [6] 90.9% | [7] 110% | [8] 77%

Cc1ccc(S(=O)(=O)NCCN2c3nc4ccccc4cc3Sc3cc4ccccc4nc32)cc1
inactive: [1] 62.5% | [2] 46.2% | [3] 105% | [4] 87.7% | [5] 69% | [6] 70.5% | [7] 86.3% | [8] 165%

Cc1ccc(-c2c3c(N)c4c(nc3nc3c2c(C)nn3-c2ccccc2)CCC4)cc1
active: [4] 6.36% | [6] -72.5%
inactive: [1] 103% | [2] 90.4% | [3] 103% | [5] 14.9% | [7] 100% | [8] 79.8%

COC(=O)[C@H](Cc1cn(C)cn1)NC(=O)[C@H](C)NC(=O)Nc1cc(C(F)(F)F)cc(C(F)(F)F)c1
active: [1] -58.7% [100 µM] | [2] -91.6% [100 µM] | [3] -86.7% [100 µM] | [4] -27.4% [100 µM] | [5] -60% [100 µM] | [6] -84.2% [100 µM] | [7] -88.9% [100 µM] | [8] -70.8% [100 µM]

OC(c1ccccc1)C(NCc1ccccc1)c1ccccc1 (stereo not drawn)
inactive: [1] 91.7% | [2] 98.7% | [3] 78.9% | [4] 92.9% | [5] 97.1% | [6] 66.1% | [7] 105% | [8] 102%
